Reference: PubChem BioAssay AID652257 (The Scripps Research Institute Molecular Screening Center, 2013)
Out of some 370,000 compounds screened, about 4,800 (1.3%) were called active.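 The calls were made as follows: active = inhibition above about 21% made by adding two undisclosed values (limit read from the data); inactive = the rest.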 What follows is part of a selection rich in actives, with near analogues and random picks from the rest.

biological target: Protein arginine N-methyltransferase 1 (Homo sapiens) (UniProt Q99873); assay: PRMT1 methyltransferase inhibitors, primary screen, biochemical, fluorescence polarization (AID 652257); conditions: recombinant PRMT1, activity-based probe fluorescence polarization; at 2.79 µM; stronger effect = higher value
Sequence (Q99873 whole entry, looked up): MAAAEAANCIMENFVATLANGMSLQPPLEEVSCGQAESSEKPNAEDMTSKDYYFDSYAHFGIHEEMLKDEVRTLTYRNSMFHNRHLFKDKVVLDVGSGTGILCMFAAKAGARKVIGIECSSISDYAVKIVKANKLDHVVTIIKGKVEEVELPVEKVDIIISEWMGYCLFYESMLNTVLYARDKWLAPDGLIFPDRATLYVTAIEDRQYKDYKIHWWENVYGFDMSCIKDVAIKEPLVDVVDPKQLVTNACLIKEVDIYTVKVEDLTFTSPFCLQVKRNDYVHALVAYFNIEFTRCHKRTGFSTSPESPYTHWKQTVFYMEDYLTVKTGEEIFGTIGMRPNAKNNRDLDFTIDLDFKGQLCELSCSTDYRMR

SMILES	inhibition
CCOC(=O)CSc1nnc(CNc2ccc(F)cc2)o1	-0.98% (inactive)
Cc1cccc(NC(=O)c2sc3nc(N4CCOCC4)c4c(c3c2N)CCCC4)c1	33% (active)
CC(C)CNS(=O)(=O)CC1NCCc2ccccc21 (stereo unspecified)	4.3% (inactive)
CCOc1ccc(N(CC(=O)Nc2c(C)n(C)n(-c3ccccc3)c2=O)S(=O)(=O)c2ccc(Cl)s2)cc1	-5.48% (inactive)
Cc1ccc(N)cc1CN1CCN(c2ncc(Cc3ccccc3)cn2)CC1	-1.39% (inactive)
COc1ccc(N2C(=O)CC(Nc3ccc(F)cc3)C2=O)c([N+](=O)[O-])c1 (stereo unspecified)	2% (inactive)
Cc1ccnc(SC2CC(=O)N(c3ccccc3)C2=O)n1 (stereo unspecified)	8.05% (inactive)
O=c1cc(CCl)nc2scc(-c3ccccc3)n12	6.61% (inactive)
CCOC(=O)C1(Cc2ccc(Cl)cc2)CCN(C(=O)C2=NNC(=O)CC2)CC1	3.16% (inactive)
CC(C)n1c(-c2ccncc2)n[nH]c1=S	-2.82% (inactive)
Cc1ccc(NC(=O)CCC(=O)c2ccc(Br)cc2)cc1	-1.58% (inactive)
CCN(C(=O)Nc1cccc2ccccc12)c1ccccc1	9.59% (inactive)
COc1cccc(Cn2cc(COC(=O)Nc3ccc(F)cc3)nn2)c1	0.72% (inactive)
Cc1cc(Br)cn2c(Cc3cccc(F)c3)c(-c3cccc(Br)c3)nc12	-2.69% (inactive)
C=CCN1C(=O)[C@@H](CC(=O)N2CCN(C(=O)OCC)CC2)[C@]2(C(=O)OCC)CCCCC/C=C/12	2.76% (inactive)
c1ccc(C(=NNc2nc3ccccc3s2)c2ccccn2)cc1	27.5% (active)
O=S1(=O)c2c(NCc3ccco3)cccc2Oc2ccccc2CN1Cc1cn(Cc2cccc(C(F)(F)F)c2)nn1	0.88% (inactive)
CC(C)NC(=O)C(c1ccc(F)cc1)N(C(=O)CCC(=O)Nc1ccccn1)c1ccccc1F (stereo unspecified)	-0.59% (inactive)
Cc1sc2nc(CSCC(=O)NC3CCCCC3)[nH]c(=O)c2c1C	22.1% (active)

SMILES	inhibition
Cc1ccc(OCc2nnc(SC/C=C/c3ccccc3)n2Cc2ccco2)cc1	-0.38% (inactive)
COC(=O)[C@]12C[C@H](CC(=O)NCCc3ccccc3OC)C(=O)N(Cc3ccco3)C1=C[C@H](C(C)C)O[C@@H]2C1CC1	-1.39% (inactive)
COC(=O)[C@@]12CCCCC=C1N(CCc1ccc(Cl)cc1)C(=O)[C@H]2CC(=O)NCc1ccc(OC)c(OC)c1	1.14% (inactive)
CCn1c(=O)n2n(c1=O)[C@@]1(C=C3CCCC[C@H]32)N=C(NC(=O)c2ccccc2)N(Cc2ccccc2)[C@H]1Cc1ccccc1	-0.64% (inactive)
O=C(N1CCOCC1)N1CC[C@H]2[C@H](CCCN2Cc2ccc(F)cc2)C1	5.12% (inactive)
COC(=O)[C@]12C[C@H](CC(=O)NCc3cccc4ccccc34)C(=O)N(CCc3ccc(OC)c(OC)c3)C1=C[C@H](C1CCCC1)O[C@@H]2C	-7.72% (inactive)
COC(=O)C1CN(CCc2ccccc2)CCS(=O)(=O)N1Cc1ccc(F)cc1 (stereo unspecified)	0.22% (inactive)
CC(C)(C)c1ccc(C(=O)Nc2cc(Cl)c(Br)cc2C(=O)O)cc1	-1.7% (inactive)
CCOC(=O)c1cc2c(ccn2C)n1CC(=O)N1CCC(C)CC1	1.01% (inactive)
C#CCN([C@@H](C)C(=O)OCC)S(=O)(=O)c1ccc(Br)cc1F	-2.15% (inactive)
CN(C(=O)COC(=O)c1cc(-c2ccco2)nc2ccccc12)C1CCS(=O)(=O)C1 (stereo unspecified)	21.6% (active)
COc1cc2[nH]c(=S)n(Cc3ccc(F)cc3)c(=O)c2cc1OC	1.22% (inactive)
Cc1ccc(C(c2sc3nc(C)nn3c2O)N2CCN(c3ccccc3)CC2)cc1 (stereo unspecified)	-1.11% (inactive)
Cc1n[nH]c(=O)c2c(NC(=O)COC(=O)c3ncc(Cl)c(Cl)c3Cl)oc(C)c12	7.67% (inactive)
C[C@H]1CN([C@@H](C)CO)S(=O)(=O)c2ccc(Br)cc2O[C@H]1CN(C)C(=O)c1cnccn1	-6.2% (inactive)
c1ccc2c(C[n+]3csc4ccccc43)cccc2c1	31.2% (active)
CCOC(=O)N1CCN(C(=O)C[C@H]2C[C@@]3(C(=O)OC)C(=C[C@H](C(C)(C)C)O[C@@H]3C)N(Cc3ccc(Cl)cc3Cl)C2=O)CC1	1.72% (inactive)
O=C(CSc1nc2ccccc2n1Cc1ccccc1Cl)N/N=C\c1c[nH]c2ccccc12	-0.85% (inactive)
C[C@H]1CCC/C=C/C(=O)c2c(O)cc(O)cc2CC(=O)O1	7.7% (inactive)

SMILES	inhibition
CCOc1cc(C2/C(=C(/O)c3ccc(S(=O)(=O)N4CCCCC4)cc3)C(=O)C(=O)N2CCOC)ccc1O (stereo unspecified)	28.9% (active)
CN(c1ccccc1)S(=O)(=O)c1ccc(C(=O)NCc2cccnc2)cc1	-4.64% (inactive)
COc1ccc([C@H]2N[C@]3(CCCN(CC4CCCCC4)C3=O)[C@H]3C(=O)N(C)C(=O)[C@@H]23)cc1	5.33% (inactive)
COCC1CCN(C(=O)c2ccc3oc(Cc4ccccc4)nc3c2)C1 (stereo unspecified)	-0.25% (inactive)
COC(=O)c1cc(S(=O)(=O)N2CCN(c3ccccc3C)CC2)cn1C	-0.8% (inactive)
COc1ccc(COCCN2CCN(S(=O)(=O)c3ccccc3)CCC2=O)cc1	1.29% (inactive)
O=C(NCC(=O)N1CCN(c2ncc(C(F)(F)F)cc2Cl)CC1)c1ccc(Br)o1	-1.7% (inactive)
CC(NCc1nc2ccccc2n1C)C12CC3CC(CC(C3)C1)C2 (stereo unspecified)	5.86% (inactive)
CCOc1ccc(NC(=O)CSc2nc3c(c(=O)n2-c2ccccc2OC)SCC3)cc1	5.66% (inactive)
N#Cc1c(N2CCCCC2)nc(N)c2c(N)nc(SCC(=O)O)cc12	29.1% (active)
C1CC1Cc1noc(CN2CCN(CC3CC3)CC2)n1	-0.03% (inactive)
Cc1sc(NC(=S)NC(=O)c2cccs2)nc1-c1ccc(CC(C)C)cc1	-4.11% (inactive)
CC(C)[C@@H](NC(=O)OC(C)(C)C)C(=O)NCC1CCC(C(=O)N[C@@H](Cc2ccccc2)C(=O)O)CC1 (stereo partly specified)	2.79% (inactive)
COc1ccc(NC2=CC(=S)NC(C)(C)C2)cc1	33.8% (active)
CCCn1c(C(Cc2ccccc2)NC(=O)COC)nc2ccccc21 (stereo unspecified)	21.6% (active)
COc1ccc(-n2c(SCC(=O)Nc3ccccc3-c3ccccc3)nnc2-c2cccnc2)cc1	-3.53% (inactive)
O=C(Nc1cccc(F)c1)c1cc(-c2ccco2)nc2ccccc12	30.3% (active)
COC(=O)c1ccc(SCc2ccccc2)nc1	1.13% (inactive)
